Hits are enriched below; roughly 7.8% of the tested compounds scored in any of these assays.
PK Bst: Pyruvate Kinase; AID 361, 2006; Potency, µM; actives 1.2% (n = 51,000); purified pyruvate kinase, luminescence ATP production; ribose 5-phosphate activator present at AC10; in the data active = potency below about 11 µM; inconclusive = mostly about 12 µM to 25 µM;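 the screen sought inhibitors and activators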;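 also: scaled between full activation by ribose 5 phosphate and full inhibition by luteolin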
FLuc inh: qHTS Assay for Inhibitors of Firefly Luciferase | Potency, µM (top dose mostly 57.1 µM), inactives show top-dose activity change, negative = inhibition, actives largely listed as inhibitors | Luciferin 4-monooxygenase (Photinus pyralis), P08659 | AID 411, 2009 | purified firefly luciferase, luminescence, 8 min | actives 2.2% (n = 72,000); also: % is scaled to controls: 0 for no effect and ±100 for the full control effect; nearly all actives have a fitted effect of over 40% in size
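Luminescence read-out after 8 min at room temperature; enzyme reaction used luciferin plus 10 uM ATP (linear range) in imidazole buffer pH 7.2 with KCl, MgCl2, Tween 20 and BSA. Each sample was run as a titration.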
TSHR ag: qHTS Assay for Agonists of the Thyroid Stimulating Hormone Receptor | Thyrotropin receptor (Homo sapiens), P16473 | Potency, µM (top dose mostly 57.1 µM), for the others: at the top dose activation, hits mostly activators | HEK293-CNG-TSHR cells (CNG channel as cAMP sensor), membrane potential dye, cAMP | actives 0.48% (n = 73,000); active = well fitted activation curve with a large enough effect in the main read-out, with a control signal flat, not every such curve was filed as active; inconclusive = small, poorly fitted or top-dose-only effect, or a change in a side signal; inactive = no such curve, though single readings can be large or run the other way; % of control where 0% means no effect;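 also: the control signal comes from parental cells without the receptor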
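cAMP rise detected as CNG-channel membrane depolarization by fluorescent dye (emission 590 nm), 30 min after compound, following 60 min dye loading containing 100 uM RO 20-1724 at room temperature. Cells: TSHR/CNG HEK 293, with parental CNG HEK 293 as control.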
HEK293 cAMP cs: qHTS Assay for Agonists of the Thyroid Stimulating Hormone Receptor: Activators of Intracellular cAMP Concentrations in Parental HEK 293. parental HEK293 CNG cAMP sensor, membrane potential fluorescence. Potency, µM (titrated, usually from 57.1 µM), inactives show at the highest dose activation, actives largely listed as activators. actives 2.5% (n = 73,000). AID 938, 2007; also: % of control where 0% means no effect; nearly all actives have a fitted effect of over 55% in size
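Parental HEK 293 cells stably expressing a cAMP-gated CNG channel were loaded with membrane potential dye containing 100 uM RO 20-1724 for 60 min. Compound added for 30 min; depolarization read as fluorescence intensity at 590 nm.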
15-hLO inh: qHTS Assay for Inhibitors of 15-hLO (15-human lipoxygenase); Polyunsaturated fatty acid lipoxygenase ALOX15 (Homo sapiens), P16050; AID 887, 2007; actives 1.4% (n = 74,000); purified 15hLO-1, xylenol orange hydroperoxide absorbance; Potency, µM (highest dose often 57.1 µM), for inactives: at the highest dose activity change, negative = inhibition, most hits filed as inhibitors; also: % is scaled to controls: 0 for no effect and ±100 for the full control effect; nearly all actives have a fitted effect of over 55% in size
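40 nM 15hLO-1 + cpd, 15 min RT; start w/ 50 uM AA (final), 6 min RT; stop/detect w/ 200 uM XO + 300 uM Fe(II) in 50 mM H2SO4, 30 min; A573/A405. Buffer 25 mM Hepes pH 7.5, 0.01% Triton X-100. No-enzyme wells as negative control.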
Tau fil binding: qHTS Assay for Tau Filament Binding. Microtubule-associated protein tau (Homo sapiens), P10636. recombinant tau filaments, thioflavin S fluorescence, 15 h; filaments grown with octadecylsulfate alongside compound. Potency, µM (titrated, usually from 57.1 µM), for the others: at the top dose activity change, negative = inhibition. actives 2% (n = 71,000). AID 596, 2007;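 also: % is scaled to controls: 0 for no effect and ±100 for the full control effect; actives lower thioflavin S fluorescence by blocking filaments or displacing dye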
Target sequence (P10636 whole entry, looked up): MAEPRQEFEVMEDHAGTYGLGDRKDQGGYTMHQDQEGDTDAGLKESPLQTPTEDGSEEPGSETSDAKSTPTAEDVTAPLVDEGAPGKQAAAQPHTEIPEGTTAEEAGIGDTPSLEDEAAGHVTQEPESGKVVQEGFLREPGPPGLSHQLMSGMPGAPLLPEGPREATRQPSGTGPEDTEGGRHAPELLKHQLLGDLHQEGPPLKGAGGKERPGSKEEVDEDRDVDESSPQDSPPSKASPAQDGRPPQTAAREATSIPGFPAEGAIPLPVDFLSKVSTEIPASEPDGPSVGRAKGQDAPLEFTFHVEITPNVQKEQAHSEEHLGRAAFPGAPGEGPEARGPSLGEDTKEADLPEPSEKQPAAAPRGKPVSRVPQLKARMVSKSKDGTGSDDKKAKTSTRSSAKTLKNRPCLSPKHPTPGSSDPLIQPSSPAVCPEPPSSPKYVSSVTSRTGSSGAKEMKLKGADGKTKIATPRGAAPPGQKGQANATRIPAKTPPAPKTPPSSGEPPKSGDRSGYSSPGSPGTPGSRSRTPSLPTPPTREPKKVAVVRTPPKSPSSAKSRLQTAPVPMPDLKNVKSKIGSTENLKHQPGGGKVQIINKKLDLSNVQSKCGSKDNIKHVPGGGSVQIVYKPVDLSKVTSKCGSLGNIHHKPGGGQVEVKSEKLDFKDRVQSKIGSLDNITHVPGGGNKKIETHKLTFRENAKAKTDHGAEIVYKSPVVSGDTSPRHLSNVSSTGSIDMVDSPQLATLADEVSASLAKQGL
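Read-out: ThS fluorescence, 450 nm excitation/510 nm emission; lower signal marks blocked filament formation or displaced dye. Tau at 1 uM with 30 uM ODS, 10 uM ThS, 5 mM DTT, 100 mM NaCl, 10 mM HEPES pH 7.4; 15 h, 37 C.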
An asterisk follows results filed as active; i = inactive; ? = inconclusive; nt = no result shown; ! = not active in a repeat; [ ] = dose if it differs, or a comment. Unless noted, calls follow the shape of the dose curve; as a rule, active = well fitted curve in the direction sought with a large enough effect; inconclusive = small, poorly fitted or top-dose-only effect, or another doubt; inactive = no such curve, though single readings can be large; an effect the other way counts as inactive or inconclusive. Potency is read from the fitted curve at half-maximal effect.

SMILES	PK Bst	FLuc inh	TSHR ag	HEK293 cAMP cs	15-hLO inh	Tau fil binding
COc1ccc(C2/C(=C(/O)c3ccccc3)C(=O)C(=O)N2CCO)cc1 (stereo not drawn)	nt	nt	-4%	18%	-8%	nt
O=C(O)c1cc(O)c2c(c1)C(=O)c1cccc(O)c1C2=O	>26	-3%[25.5 µM]	?	-21%	13µM*!	421%
O=C(NC1CCCCC1)C(c1cccs1)N(CC1CCCO1)C(=O)c1csnn1 (stereo not drawn)	>57	-2%	?	?	12%	4%
CC(=O)Nc1ccc(N/C=C/C(=O)c2ccc(C)o2)cc1	i	16µM*	-14%	-16%	-3%	25%
Oc1ccccc1C1=Nc2nc3ccccc3n2C(c2ccccc2)C1 (stereo not drawn)	nt	?	9%[11.4 µM]	13%	-18%	7.9µM*
COc1ccc(-c2nc3cnc(N4CCNCC4)nc3n(Cc3cccs3)c2=O)cc1	nt	1%[11.4 µM]	1%	-12%	-18%	162%
C[C@@H](C(=O)O)/C(=C/c1ccc2c(c1)OCO2)C(=O)O	nt	-1%[11.4 µM]	3%[11.4 µM]	1%[11.4 µM]	5%[11.4 µM]	4%[11.4 µM]
c1ccc(-n2nnc3ccccc32)nc1	nt	2%	9%[11.4 µM]	3%	10%	5%
O=C(CN(Cc1cccs1)C(=O)CN1C(=O)COc2ccccc21)NCc1ccco1	>57	1%	?	16µM*	-2%	-17%
COc1ccccc1C(=O)N1CCN(C(=O)c2ccncc2)CC1	nt	1%	?	25µM*	-5%	0%
CCN(CC)c1ccc(C(=O)Nc2cccc(F)c2)cc1	nt	10µM*	10%	26%	-24%	-5%
CN1CCN(c2ncc3nc(-c4ccccc4)c(=O)n(-c4ccccc4)c3n2)CC1	nt	1%[11.4 µM]	4%	-5%	-7%	5%
CCCC[C@@H]1C[C@H]1C(NC(=O)Cc1ccccc1)c1ccc(-c2ccccc2)cc1 (stereo partly drawn)	nt	nt	1µM*	26%	nt	17%
CCC(=O)Nc1cccc(-c2cn3ccsc3n2)c1	i	?	-12%	-3%	10%	0%
C=C(C)COc1ccc2c(C)c(C)c(=O)oc2c1OCC(=C)C	>57	3%	?	?	0%	27%
Cc1csc(Sc2nc3c(c(=O)[nH]c(=O)n3C)n2CCCc2ccccc2)n1	>57	0%	7%	-5%	9%	6%
Cc1ccc(-c2cn3nc(C)c(C)nc3n2)cc1	5.5*	2.5µM*	-3%	3%	1%	365%
O=c1c(CCc2ccccc2)nc2cnc(Nc3ccccc3)nc2n1Cc1cccs1	nt	0%[11.4 µM]	?	1.3µM*	-4%	-24%
O=C(O)c1c(-c2nccc3ccccc23)[nH]c(-c2ccccc2)c1S(=O)(=O)O	nt	3%[11.4 µM]	3%[11.4 µM]	23%[11.4 µM]	6%[11.4 µM]	-2%[11.4 µM]
COc1ccc(N2CSC3=C(C#N)C(c4cc(OC)c(OC)cc4OC)CC(=O)N3C2)c(OC)c1 (stereo not drawn)	nt	-15%	-1%	11%	?	?
Cc1nn(-c2nc3ccccc3s2)c(C)c1Oc1ccccc1O	nt	?	?	-35%	16µM*	128%
Nc1ccc(CCc2nc3ccccc3o2)cc1	i	25µM*	-12%	-3%	6%	-11%
COc1cccc(-c2ccc3ncnc(N(C)Cc4ccco4)c3c2)c1	nt	1%[2.29 µM]	?	16µM*	-22%	-1%
O=C(c1cc(C(F)(F)F)cc(C(F)(F)F)c1)N1CCC2(CCN(Cc3ccncc3)CC2)CC1	nt	1%[11.4 µM]	?	17%	-1%	-4%
Cc1cc2nn(-c3ccccc3)nc2cc1NC(=O)c1cccs1	2.3*	16µM*	17%	8%	0%	71%
SMILES	PK Bst	FLuc inh	TSHR ag	HEK293 cAMP cs	15-hLO inh	Tau fil binding
CCn1cnc2cc(NCc3nc4ccccc4n3C)ccc21	nt	13µM*	-13%	-3%	27%	7%
O=C(/C=C\Nc1ccccn1)c1ccccc1	nt	3.2µM*	7%	6%	-14%	26%
COc1ccc(-c2nc3cnc(OC)nc3n(-c3ccccc3)c2=O)cc1	nt	2%[11.4 µM]	-5%	19%	20%	6%
CCOC(=O)Cc1nnc2c(Nc3ccc(Cl)cc3)nc3nonc3n12	>57	5%	?	?	-11%	16µM*
O=C(O)COc1ccc(Br)cc1/C=N/O	nt	1%	?	?	-6%[11.4 µM]	2%[11.4 µM]
COc1cc(OC)cc(C(=O)Nc2cccc(C(C)=O)c2)c1	nt	?	11%	5%	5%	-5%
CS(=O)(=O)N(CC(=O)O)Cc1ccccc1	nt	1%[11.4 µM]	-8%[11.4 µM]	3%[11.4 µM]	0%[11.4 µM]	0%[11.4 µM]
COc1ccccc1CN1CC2(CCN(C(=O)c3cnccn3)CC2)C1	nt	2%[11.4 µM]	-3%	-4%	6%	-5%
O=C(NC1CCCCCC1)c1cc(S(=O)(=O)N2CCOCC2)ccc1N1CCCCC1	>57	4%	?	25µM*	4%	10%
Cc1noc(C)c1-c1cc(NCCN2CCOCC2)ncn1	nt	-1%[2.29 µM]	3%	8%	-4%	-6%
Cc1ccc(C(=O)/C=C/Nc2ccccc2C(N)=O)o1	6.1*	6.3µM*	6%	5%	-4%	40%
CC[C@@H](c1ccccc1)n1c(=O)n2n(c1=O)[C@H]1[C@H](O)[C@H]3O[C@@H]3/C(=N/OCC(C)C)[C@@H]1CC2	nt	1%[11.4 µM]	1%[11.4 µM]	-2%[11.4 µM]	7%[11.4 µM]	nt
CC(C)(C)n1nnnc1CN(Cc1ccco1)Cc1cc2cc3c(cc2[nH]c1=O)OCO3	>57	-1%	-1%	-10%	-11%	-5%
Cc1nn(Cc2ccccc2)c2sc(C(=O)N3CCN(Cc4ccc5c(c4)OCO5)CC3)cc12	>57	1%	17%	-4%	-12%	14%
CN(C)c1ncc2ncc(=O)n(CCc3ccccc3)c2n1	nt	2%[11.4 µM]	?	13µM*	4%	-21%
c1cncc(CNc2cc(-c3ccoc3)ncn2)c1	nt	-2%[2.29 µM]	2%	-3%	25µM*	105%
c1ccc(Nc2nc(-c3cccnc3)nc3ccccc23)cc1	nt	-1%[2.29 µM]	?	?	4%	10%
Cc1ccc2nc(-c3ccccn3)oc2c1	6.9*	7.9µM*	-2%	6%	-8%	0%
COc1cc(Cn2c(-c3nonc3N)nc3ccccc32)ccc1C	>57	-2%	?	25µM*	-14%	91%
COc1cc(-n2nc(C)c3c2OC(N)=C(C#N)C3c2ccccc2)c(Cl)c(Br)c1O (stereo not drawn)	>57	-1%	-48%	-28%	-14%	25µM*
Cc1ccccc1-c1ccc2ncnc(N3CCOCC3)c2c1	nt	-1%[2.29 µM]	nt	21%	-10%	-1%

Compound activity from PubChem.
